The values that follow come from PubChem BioAssay (EPA / NIEHS).

One may read the AC50 as the concentration at which the activity in the assay is half-maximal.

Structures are written as SMILES. Results filed as inconclusive are left out. Calls of active or inactive are those of the source. The calls were made as follows: active = hit-call score of the fitted dose curve at least 0.9, where 1 is the maximum; inconclusive = response in the unintended direction; inactive = score below 0.9.

For assay [1], the target named is rat Thyrotropin Releasing Hormone Receptor (TRH), Trhr (gene 25570) (UniProt Q01717). Nature of the assay: NVS_GPCR_rTRH: NovaScreen (NVS) G Protein-Coupled Receptor Assay for rat Thyrotropin Releasing Hormone Receptor (TRH) (AID 2283329).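 Also: hit means lower bound tracer signal versus DMSO baseline.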 Put shortly:
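Competitive radioligand binding on rat forebrain membrane preparations, with filtration and scintillation readout after 4 h. Primary testing in duplicate at 25 uM; actives confirmed in concentration-response. DMSO defined baseline.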

Assay [2] has as its target bovine Estrogen Receptor (ER), ESR1 (gene 407238) (UniProt P49884). The assay can be described thus: NVS_NR_bER: NovaScreen (NVS) Nuclear Receptor Binding Assay for bovine Estrogen Receptor (ER) (AID 2283345).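 Also: actives lower the bound radioligand count which means they displace the ER ligand.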 Put shortly: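 Displacement of a radioligand from estrogen receptor in bovine uterine membrane preparations; scintillation signal taken at 18 hours, DMSO as baseline. Single-concentration duplicates (25 uM) preceded concentration-response follow-up of actives.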

For assay [3], the target named is Estrogen receptor (Homo sapiens) (UniProt P03372). The assay can be described thus: NVS_NR_hER: NovaScreen (NVS) Nuclear Receptor Binding Assay for human Estrogen Receptor (ER) (AID 2283348). Put shortly:
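Cell-free MCF7-derived ER preparation, specific radioligand displaced by test compound, read by scintillation counting 18 h post-dosing. Duplicate single-point 25 uM screen, then concentration-response confirmation; DMSO baseline.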

Assay [4] has the same target. Nature of the assay: OT_ER_ERaERa_1440: Odyssey Thera (OT) 24-hour HEK293T Protein-Complementation Assay for Estrogen Receptor-alpha/-alpha Homodimer (AID 2283349).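 Also: hits raise fluorescence above DMSO for agonists and antagonists alike.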 The method, boiled down:
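HEK293T, stable ERα LBD (aa 310-547) homodimer PCA; 24 h compound exposure; mean fluorescence intensity (nuclear for agonists, nuclear plus cytoplasmic for antagonists) vs vehicle; positive fitting direction, DMSO baseline.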

For assay [5] the target is unchanged. The assay can be described thus: OT_ER_ERaERa_0480: Odyssey Thera (OT) 8-hour HEK293T Protein-Complementation Assay for Estrogen Receptor-alpha/-alpha Homodimer (AID 2283351).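 Also: rise in fluorescence from reassembled reporter fragments on ERα LBD homodimer in nucleus or whole cell.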 Put shortly:
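HEK293T cells stably expressing a PCA pair of ER alpha LBD (residues 310-547) were dosed for 8 hours. The gain in fluorescence intensity, nuclear for agonists and whole-cell for antagonists, was measured by laser scanning cytometry against DMSO vehicle.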

The target in assay [6] is T1, Estrogen receptor (Homo sapiens) + Estrogen receptor beta (Homo sapiens) (UniProt P03372+Q92731). Nature of the assay: OT_ER_ERaERb_0480: Odyssey Thera (OT) 8-hour HEK293T Protein-Complementation Assay for Estrogen Receptor-alpha/-beta Heterodimer (AID 2283352). Put shortly:
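Fluorescence increase from reconstituted reporter fragments, quantified by laser scanning cytometer, reflects ER-alpha/ER-beta heterodimer formation in human HEK293T cells. Exposure 8 h; positive-direction fitting against DMSO vehicle.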

Assay [7] concerns the target T1, Estrogen receptor (Homo sapiens) + Estrogen receptor beta (Homo sapiens). Nature of the assay: OT_ER_ERaERb_1440: Odyssey Thera (OT) 24-hour HEK293T Protein-Complementation Assay for Estrogen Receptor-alpha/-beta Homodimer (AID 2283356).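 Also: heteromer of ER alpha and ER beta binding domains; hits raise reporter fluorescence and both agonists and antagonists give an increase.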 Put shortly: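 Fragment complementation between ER alpha (310-547) and ER beta (263-489) ligand-binding domains in HEK293T cells; signal read 24 h post-dosing by laser scanning cytometer. Gain of fluorescence relative to DMSO fitted.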

The target of assay [8] is Estrogen receptor beta (Homo sapiens) (UniProt Q92731). The assay can be described thus: OT_ER_ERbERb_0480: Odyssey Thera (OT) 8-hour HEK293T Protein-Complementation Assay for Estrogen Receptor-beta/-beta Homodimer (AID 2283357).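 Also: active means signal gain over DMSO baseline.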 The method, boiled down:
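ER-beta LBD homodimer PCA stably expressed in HEK293T; 8 h compound exposure, then formaldehyde fixation and Draq5 staining. Gain in nuclear/cytoplasmic fluorescence intensity versus DMSO vehicle, read on laser scanning cytometer.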

The target in assay [9] is Sodium channel protein type 1 subunit alpha (Rattus norvegicus) (UniProt P04774). The assay can be described thus: NVS_IC_rNaCh_site2: NovaScreen (NVS) Ion Channel Assay for rat Sodium Channel, Site 2 (NaCh) (AID 2283322).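 Also: hit means loss of radioligand binding signal relative to DMSO so AC50 marks displacement.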 Put shortly:
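Initial duplicate single-point testing at 25 uM, followed by concentration-response runs for actives. Binding of radioligand to rat forebrain membranes quantified after 1 h via filter-based radiodetection.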

For assay [10], the target named is chimpanzee Androgen Receptor (AR), AR (gene 747460) (UniProt O97775). The assay can be described thus: NVS_NR_cAR: NovaScreen (NVS) Nuclear Receptor Binding Assay for chimpanzee Androgen Receptor (AR) (AID 2283346).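 Also: radioligand displacement from AR measured by scintillation counting in a cell-free assay; a loss of bound radioligand signal versus DMSO counts as binding.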 Put shortly: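 Cell-free competition binding with insect-cell (Sf9/Sf21) extracted chimpanzee AR; scintillation signal from lysate at 72 h. Screened in duplicate at 25 uM, then concentration-response for actives; fitting relative to DMSO.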
Chain of chimpanzee Androgen Receptor (AR), AR (gene 747460) (O97775 whole entry, looked up): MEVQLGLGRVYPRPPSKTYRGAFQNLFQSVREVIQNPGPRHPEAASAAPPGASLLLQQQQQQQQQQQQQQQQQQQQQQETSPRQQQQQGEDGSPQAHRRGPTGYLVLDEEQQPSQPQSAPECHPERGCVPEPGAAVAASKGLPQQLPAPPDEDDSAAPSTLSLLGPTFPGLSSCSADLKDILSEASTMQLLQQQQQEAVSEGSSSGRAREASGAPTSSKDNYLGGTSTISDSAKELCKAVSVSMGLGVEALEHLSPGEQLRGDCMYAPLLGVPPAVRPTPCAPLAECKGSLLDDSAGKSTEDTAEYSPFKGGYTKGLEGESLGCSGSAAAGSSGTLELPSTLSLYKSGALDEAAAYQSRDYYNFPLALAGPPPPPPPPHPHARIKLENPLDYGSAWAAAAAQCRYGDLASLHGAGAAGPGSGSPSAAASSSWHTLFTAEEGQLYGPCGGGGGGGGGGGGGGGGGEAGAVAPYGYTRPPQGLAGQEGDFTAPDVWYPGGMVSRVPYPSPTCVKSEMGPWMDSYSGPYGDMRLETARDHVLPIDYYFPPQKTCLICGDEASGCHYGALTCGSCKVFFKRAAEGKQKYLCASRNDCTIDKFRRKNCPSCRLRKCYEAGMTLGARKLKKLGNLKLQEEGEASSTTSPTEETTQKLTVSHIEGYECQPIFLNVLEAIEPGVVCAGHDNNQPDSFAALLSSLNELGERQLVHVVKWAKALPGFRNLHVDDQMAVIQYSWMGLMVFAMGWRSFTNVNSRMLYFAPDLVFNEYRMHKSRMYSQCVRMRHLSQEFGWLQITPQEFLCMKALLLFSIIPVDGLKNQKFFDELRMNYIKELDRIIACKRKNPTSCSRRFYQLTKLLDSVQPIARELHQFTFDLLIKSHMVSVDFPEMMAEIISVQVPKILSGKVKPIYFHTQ

Assay [11] can be described thus: NVS_IC_rCaBTZCHL: NovaScreen (NVS) Ion Channel Assay for Calcium Channel, Type L, Benzothiazepine Site (CaBTZCHL) (AID 2283337). Put shortly:
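Rat cortical membrane preparation incubated 1.5 h with compound and benzothiazepine-site radioligand; loss of filter-bound counts versus DMSO marks displacement. Initial duplicate testing at 25 uM, actives followed up in concentration series.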

Another assay deals with PGR (gene 5241) (UniProt P06401). Nature of the assay: NVS_NR_hPR: NovaScreen (NVS) Nuclear Receptor Binding Assay for human Progestron Receptor (PR) (AID 2283360).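 Also: active means loss of bound radioligand signal versus DMSO baseline.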 Put shortly:
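T47D-derived receptor preparation, cell-free, with tritiated or iodinated radioligand displacement measured by scintillation 18 h post-dosing. Single 25 uM duplicate screen, then concentration series; signal loss relative to DMSO.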

Assay [12] deals with Retinoic acid receptor alpha (Homo sapiens) (UniProt P10276). Nature of the assay: NVS_NR_hRAR_Antagonist: NovaScreen (NVS) Nuclear Receptor Binding Assay for human Retinoic Acid Alpha Receptor Antagonism (RAR) (AID 2283358). The method, boiled down:
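RARalpha antagonism was read by TR-FRET as loss of binding signal versus DMSO, 2 h after chemical addition, in a biochemical format. Single-concentration duplicates (25 uM) were run first, and actives were retested in concentration series.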

The target in assay [13] is human Peripheral-type Benzodiazepine Receptor (PBR), TSPO (gene 706) (UniProt P30536). Nature of the assay: NVS_MP_hPBR: NovaScreen (NVS) Membrane Protein Assay for human Peripheral-type Benzodiazepine Receptor (PBR) (AID 2283331).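 Also: hits reduce radioligand binding relative to DMSO baseline.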 Put shortly: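 Cell-free binding to human colonic membrane preparations measured by filter-based scintillation counting after 1 h. Compounds first run at 25 uM in duplicate, then concentration series for actives; signal loss against DMSO baseline.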
Chain of human Peripheral-type Benzodiazepine Receptor (PBR), TSPO (gene 706) (P30536 whole entry, looked up): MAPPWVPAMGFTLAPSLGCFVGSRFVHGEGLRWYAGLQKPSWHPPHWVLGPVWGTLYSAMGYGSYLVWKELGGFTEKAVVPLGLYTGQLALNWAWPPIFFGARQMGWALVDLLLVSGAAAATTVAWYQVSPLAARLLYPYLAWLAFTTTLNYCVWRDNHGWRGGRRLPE

The target in assay [14] is rat Peripheral-type Benzodiazepine Receptor (PBR), Tspo (gene 24230) (UniProt P16257). The assay can be described thus: NVS_MP_rPBR: NovaScreen (NVS) Membrane Protein Assay for rat Peripheral-type Benzodiazepine Receptor (PBR) (AID 2283335). Put shortly: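 Competitive displacement of specific radioligand from rat kidney membrane PBR, read by filtration and scintillation after 1 h. Compounds first tested at 25 uM in duplicate, then in concentration series; signal loss relative to DMSO.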
Chain of rat Peripheral-type Benzodiazepine Receptor (PBR), Tspo (gene 24230) (P16257 whole entry, looked up): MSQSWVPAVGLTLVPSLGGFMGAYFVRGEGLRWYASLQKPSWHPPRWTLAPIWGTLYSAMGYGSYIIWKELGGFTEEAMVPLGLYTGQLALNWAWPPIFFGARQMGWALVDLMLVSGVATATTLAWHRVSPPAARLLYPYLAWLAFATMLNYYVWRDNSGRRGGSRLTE

In assay [15] the target is Androgen Receptor/SRC-1 Co-activator, AR (gene 367) (UniProt P10275). Nature of the assay: OT_AR_ARSRC1_0960: Odyssey Thera (OT) 16-hour HEK293T Protein-Complementation Assay for Androgen Receptor/SRC-1 Co-activator (AID 2283353).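 Also: actives raise the signal above DMSO so potency reflects increased AR and SRC-1 complex.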 The method, boiled down:
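Endpoint is gain-of-signal N/C fluorescence ratio in the 488 nm channel versus DMSO, from at least 400 cells per image, measured 16 h post-dosing. Cells: HEK293T stably carrying split-Venus AR/SRC-1 complementation constructs.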

The target in assay [16] is human Peroxisome Proliferator-activated Receptor alpha (PPARa), PPARA (gene 5465) (UniProt Q07869). The assay can be described thus: NVS_NR_hPPARa: NovaScreen (NVS) Nuclear Receptor Binding Assay for human Peroxisome Proliferator-activated Receptor alpha (PPARa) (AID 2283359).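 Also: activity means loss of TR-FRET signal versus DMSO baseline.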 Put shortly:
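Loss of TR-FRET binding signal relative to DMSO was measured 1 h after chemical addition to extracted receptor protein. Chemicals were first tested in duplicate at 25 uM, and actives were followed up in concentration series.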

For assay [17], the target named is Retinoic acid receptor alpha (Homo sapiens) (UniProt P10276). The assay can be described thus: NVS_NR_hRARa_Agonist: NovaScreen (NVS) Nuclear Receptor Binding Assay for human Retinoic Acid Alpha Receptor Agonism (RAR) (AID 2283361). Put shortly: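 Agonist-mode TR-FRET binding format using extracted protein, measured at 2 h post-dosing. Initial duplicate single-point screen at 25 uM preceded concentration series for actives; activity was normalized to DMSO baseline.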
Chain of Retinoic acid receptor alpha (Homo sapiens) (P10276 whole entry, looked up): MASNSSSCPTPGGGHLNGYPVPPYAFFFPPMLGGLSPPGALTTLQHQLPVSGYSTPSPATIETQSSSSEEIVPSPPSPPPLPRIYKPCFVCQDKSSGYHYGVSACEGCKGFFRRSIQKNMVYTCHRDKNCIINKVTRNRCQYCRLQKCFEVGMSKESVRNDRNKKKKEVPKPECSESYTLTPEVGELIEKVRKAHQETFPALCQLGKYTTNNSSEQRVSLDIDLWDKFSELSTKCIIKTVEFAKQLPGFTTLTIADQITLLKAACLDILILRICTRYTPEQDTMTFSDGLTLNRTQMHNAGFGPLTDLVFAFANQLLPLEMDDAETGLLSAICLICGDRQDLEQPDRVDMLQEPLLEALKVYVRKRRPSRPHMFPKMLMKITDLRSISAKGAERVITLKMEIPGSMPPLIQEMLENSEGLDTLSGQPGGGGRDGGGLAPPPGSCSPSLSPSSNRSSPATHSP

Chain of Estrogen receptor beta (Homo sapiens) (Q92731 whole entry, looked up, the tested form may be a part): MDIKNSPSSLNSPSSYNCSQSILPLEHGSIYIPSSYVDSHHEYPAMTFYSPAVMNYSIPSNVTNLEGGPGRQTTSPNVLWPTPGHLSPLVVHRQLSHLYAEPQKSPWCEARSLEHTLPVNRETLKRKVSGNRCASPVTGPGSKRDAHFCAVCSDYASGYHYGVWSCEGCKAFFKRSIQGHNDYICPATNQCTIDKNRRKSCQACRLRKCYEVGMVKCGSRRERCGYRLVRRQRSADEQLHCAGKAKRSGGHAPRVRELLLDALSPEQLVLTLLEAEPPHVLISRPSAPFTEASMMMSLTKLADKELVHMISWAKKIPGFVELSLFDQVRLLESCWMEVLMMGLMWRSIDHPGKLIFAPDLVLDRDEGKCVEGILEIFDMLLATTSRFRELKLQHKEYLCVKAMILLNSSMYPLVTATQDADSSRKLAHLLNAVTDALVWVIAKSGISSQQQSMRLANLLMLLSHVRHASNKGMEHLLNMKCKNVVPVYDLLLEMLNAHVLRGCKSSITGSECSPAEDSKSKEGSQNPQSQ
Chain of Estrogen receptor (Homo sapiens) (P03372 whole entry, looked up): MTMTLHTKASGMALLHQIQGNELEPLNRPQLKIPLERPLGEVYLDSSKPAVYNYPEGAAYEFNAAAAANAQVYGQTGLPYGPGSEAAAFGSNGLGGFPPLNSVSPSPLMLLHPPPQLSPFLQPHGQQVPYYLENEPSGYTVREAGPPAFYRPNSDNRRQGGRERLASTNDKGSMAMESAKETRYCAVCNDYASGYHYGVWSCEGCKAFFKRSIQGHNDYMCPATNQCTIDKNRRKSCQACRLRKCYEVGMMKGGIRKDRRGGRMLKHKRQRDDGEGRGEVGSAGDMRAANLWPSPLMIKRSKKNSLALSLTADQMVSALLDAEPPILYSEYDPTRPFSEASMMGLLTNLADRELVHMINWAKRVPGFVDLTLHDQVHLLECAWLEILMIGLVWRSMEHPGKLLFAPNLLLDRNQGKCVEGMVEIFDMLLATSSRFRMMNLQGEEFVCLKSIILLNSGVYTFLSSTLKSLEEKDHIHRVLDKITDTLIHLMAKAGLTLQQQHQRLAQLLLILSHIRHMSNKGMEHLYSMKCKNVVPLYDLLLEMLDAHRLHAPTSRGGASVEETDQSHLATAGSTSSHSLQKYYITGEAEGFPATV
T1 sequence (P03372 whole entry, looked up, the tested form may be a part): as the sequence (P03372 whole entry, looked up) above
T1 sequence (Q92731 whole entry, looked up, the tested form may be a part): as the sequence (Q92731 whole entry, looked up, the tested form may be a part) above
Chain of rat Thyrotropin Releasing Hormone Receptor (TRH), Trhr (gene 25570) (Q01717 whole entry, looked up): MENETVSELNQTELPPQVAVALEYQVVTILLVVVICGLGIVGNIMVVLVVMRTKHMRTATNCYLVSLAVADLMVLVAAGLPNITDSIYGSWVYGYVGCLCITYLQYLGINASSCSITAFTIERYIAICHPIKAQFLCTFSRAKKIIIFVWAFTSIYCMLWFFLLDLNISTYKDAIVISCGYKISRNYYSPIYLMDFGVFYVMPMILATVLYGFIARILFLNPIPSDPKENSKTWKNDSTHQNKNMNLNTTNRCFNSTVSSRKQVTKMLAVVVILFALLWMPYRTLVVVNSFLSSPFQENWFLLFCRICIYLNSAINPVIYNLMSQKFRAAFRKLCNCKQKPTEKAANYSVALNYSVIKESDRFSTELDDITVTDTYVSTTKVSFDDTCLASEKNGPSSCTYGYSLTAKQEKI
Chain of human Peroxisome Proliferator-activated Receptor alpha (PPARa), PPARA (gene 5465) (Q07869 whole entry, looked up): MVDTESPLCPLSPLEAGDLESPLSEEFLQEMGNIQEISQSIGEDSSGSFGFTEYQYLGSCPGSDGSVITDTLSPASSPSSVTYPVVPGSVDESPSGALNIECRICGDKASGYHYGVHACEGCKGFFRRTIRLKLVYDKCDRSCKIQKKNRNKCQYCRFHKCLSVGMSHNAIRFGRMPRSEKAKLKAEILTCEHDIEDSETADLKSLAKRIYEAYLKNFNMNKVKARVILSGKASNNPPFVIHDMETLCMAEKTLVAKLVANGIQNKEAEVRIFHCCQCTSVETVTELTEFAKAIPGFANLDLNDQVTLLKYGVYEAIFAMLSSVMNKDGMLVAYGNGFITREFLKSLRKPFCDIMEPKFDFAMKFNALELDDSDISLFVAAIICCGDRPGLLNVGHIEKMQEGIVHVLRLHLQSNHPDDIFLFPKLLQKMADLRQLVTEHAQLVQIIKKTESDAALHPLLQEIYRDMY
Chain of bovine Estrogen Receptor (ER), ESR1 (gene 407238) (P49884 whole entry, looked up): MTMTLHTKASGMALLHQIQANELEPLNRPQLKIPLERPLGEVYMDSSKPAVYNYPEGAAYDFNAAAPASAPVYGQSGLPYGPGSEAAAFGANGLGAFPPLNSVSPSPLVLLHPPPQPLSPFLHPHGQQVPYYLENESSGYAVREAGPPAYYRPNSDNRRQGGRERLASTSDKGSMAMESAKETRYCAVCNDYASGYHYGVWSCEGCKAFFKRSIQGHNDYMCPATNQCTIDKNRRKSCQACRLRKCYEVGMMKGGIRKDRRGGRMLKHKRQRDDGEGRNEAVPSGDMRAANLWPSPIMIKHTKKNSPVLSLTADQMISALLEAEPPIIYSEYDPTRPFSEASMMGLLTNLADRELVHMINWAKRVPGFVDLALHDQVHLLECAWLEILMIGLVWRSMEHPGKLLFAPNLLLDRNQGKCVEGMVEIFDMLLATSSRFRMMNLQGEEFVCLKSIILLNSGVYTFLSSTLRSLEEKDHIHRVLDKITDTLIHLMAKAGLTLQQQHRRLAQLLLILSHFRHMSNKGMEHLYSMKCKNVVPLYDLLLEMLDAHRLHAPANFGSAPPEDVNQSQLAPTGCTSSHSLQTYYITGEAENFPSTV

For `CCCCCCCCCCCC(=O)OCC(O)CO` (centres undefined), the outcome in [1], in assay [2], in assay [3], in assay [4], in assay [5] and in [6] was inactive. Moreover, the result in [7] and in [8] was inactive.
Turning to `O=C1OC(=O)c2c(Cl)c(Cl)c(Cl)c(Cl)c21`, the molecule was classed as inactive in [1].
As to `CCC1CCCCC1`, in [9], the call was inactive.
With `CN1CCOCC1`, the molecule was classed as inactive in assay [1] and in assay [10].
Turning to `CN(c1nccc(=O)[nH]1)C1CCN(c2nc3ccccc3n2Cc2ccc(F)cc2)CC1`, the molecule was called inactive (in [9]; in [11]; with PGR (gene 5241)).
Take `CCCCCCCCCCCCCCN(CCO)CCO`: the outcome in assay [1], in assay [8] and in [12] was inactive.
For the molecule `Cc1cc(CCC(=O)OCCOCCOCCOC(=O)CCc2cc(C)c(O)c(C(C)(C)C)c2)cc(C(C)(C)C)c1O`, in assay [13], the AC50 is 721 nM (active).
On to `C=CC(=O)OCCCC`, for which the molecule was classed as inactive in assay [13] and in assay [14].
On to `Cc1ccc(S(=O)(=O)Oc2ccc(N=Nc3ccc(-c4ccc(N=Nc5c(O)ccc6cc(S(=O)(=O)O)cc(S(=O)(=O)O)c56)c(C)c4)cc3C)cc2)cc1`, for which the AC50 in assay [13] was 48.9 nM (active); in assay [14] it was 118 nM (active); in assay [10] it was 5440 nM (active). Besides, the call in [15], in [8], in assay [12] and in [16] was inactive.
As for `Nc1ccc2cc(S(=O)(=O)O)cc(O)c2c1N=Nc1ccccc1C(F)(F)F`, the AC50 in assay [13] was 1160 nM (active); in assay [14], 5020 nM (active); in [16], 155 nM (active). The molecule was called inactive in assay [8].
For the molecule `CCCCN(CCCC)C(=O)N(CCCC)CCCC`, the AC50 in assay [13] is 20600 nM (active); in [14], 10400 nM (active).
Consider `CN(C)c1cccc(O)c1`, for which the molecule was called inactive in assay [1] and in assay [8].
Turning to `CN(C)C(=O)Nc1ccc(Oc2ccc(Cl)cc2)cc1`, the values for the AC50 in assay [13] and in assay [14] were 2910 nM (active) and 5740 nM (active), respectively.
In the case of `CCCCC(CC)COC(=O)c1ccc(O)cc1` (centres undefined), the AC50 is 2710 nM (active) in [13], 1230 nM (active) in assay [14] and 910 nM (active) in [8]. Also, the outcome in assay [16] and in [17] was inactive.
With `Cc1[nH]c(=O)c(C#N)cc1-c1ccncc1`, the outcome in assay [2] was inactive.
Consider `COc1ccc(N=Nc2cc(C)c(N=Nc3ccc(S(=O)(=O)O)cc3)cc2OC)cc1`, for which the AC50 in assay [13] is 2050 nM (active); in [14], 41.8 nM (active); in [10] it was 25000 nM (active). In assay [8], the molecule was called inactive.
Regarding `O=C(Nc1ccc2c(O)c(N=Nc3ccc(N=Nc4ccc(S(=O)(=O)O)cc4)cc3)c(S(=O)(=O)O)cc2c1)c1ccccc1`, in [10], the AC50 is 40600 nM (active). Further, the call in assay [4], in [5], in [6], in [7] and in assay [8] was inactive.
